Assay results published in PubChem BioAssay (NCI).
This is part of a sample that, as a whole, favours compounds with a hit. Of some 79,000 tested, about 15% had one in any assay. Active and inactive are the calls of the source. No stated cut-off is given here; in the data, active means growth inhibition above about 70%; inactive means the rest.

What was measured:
[1] = NCI Yeast Anticancer Drug Screen. Data for the rad50 strain (AID 155);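 further: 0% = growth of vehicle-only cultures of the same strain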; settings: S. cerevisiae rad50 strain growth inhibition; at 50.0 µM; active compounds read high
How it was run: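 Genetically altered yeast (DNA repair pathway); compound treatment; growth inhibition vs vehicle ctrl.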

[2] = NCI Yeast Anticancer Drug Screen. Data for the mec2-1 strain (AID 157); settings: S. cerevisiae mec2-1 strain, at 50.0 µM, active compounds read high
How it was run: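 Growth inhibition is read against vehicle-treated controls after compound exposure of the mec2-1 yeast strain, which is defective in DNA damage repair or cell cycle control.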

[3] = NCI Yeast Anticancer Drug Screen. Data for the sgs1 mgt1 strain (AID 161);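 further: 0% = growth of cultures given vehicle only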; settings: S. cerevisiae sgs1 mgt1 strain, at 50.0 µM, active compounds read high
How it was run: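 Compounds are added to genetically altered yeast, and growth is compared with cultures given vehicle alone to give percent inhibition.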

[4] = NCI Yeast Anticancer Drug Screen. Data for the cln2 rad14 strain (AID 165);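 further: 0% = growth equal to vehicle treated cultures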; settings: S. cerevisiae cln2 rad14 strain, at 50.0 µM, active compounds read high
How it was run: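 Growth inhibition, relative to vehicle-treated controls, is the read-out. The test organism is a yeast strain with defined genetic alterations, cln2 rad14.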

[5] = NCI Yeast Anticancer Drug Screen. Data for the bub3 strain (AID 167); settings: S. cerevisiae bub3 mutant strain, at 50.0 µM, active compounds read high
How it was run: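 Yeast carrying a defined mutation is treated with each compound, and growth is compared with that of vehicle-exposed cells to give inhibition.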

[6] = NCI Yeast Anticancer Drug Screen. Data for the mlh1 rad18 strain (AID 175); settings: S. cerevisiae mlh1 rad18 strain growth inhibition; at 50.0 µM; active compounds read high
How it was run: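 Cells of a genetically altered yeast strain, deficient in DNA damage repair, were treated with compound. Their growth was then compared with that of vehicle-treated cultures to give inhibition.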

Measured: growth inhibition

C=CCOC(=O)CCC(=O)OCC=C
inactive: [1] 3.45% | [2] 6.2% | [3] -4.65% | [4] -15.4% | [5] 5.8% | [6] -4.35%

CN1CC(CN2CCCCCC2)C(O)C(c2ccccc2)C1 (configuration not stated)
inactive: [1] 1.7% | [2] -7.1% | [3] 18% | [4] 7.85% | [5] -1.5% | [6] 27.6%

O=C(COc1ccccc1Cl)N1N=C(c2ccccc2)CC1(O)c1ccccc1 (configuration not stated)
inactive: [1] -4.25% | [2] 10.1% | [3] 25% | [4] 8.35% | [5] 19.6% | [6] 15.9%

CCOC(=O)C(CCCN=C(N)NC(=O)OCc1ccccc1)NC(=O)C(C(C)C)N1C(=O)c2ccccc2C1=O (configuration not stated)
active: [1] 93% | [2] 78.5% | [3] 96.2% | [6] 96%
inactive: [4] 52% | [5] 48.9%

CC(C)(C)OC(=O)NC(Cc1ccccc1)OCc1ccccc1 (configuration not stated)
inactive: [1] -11.3% | [2] -25.2% | [3] -0.05% | [4] 11.8% | [5] -15.4% | [6] -19.7%

Cc1ccc(N2C(=O)CC3(CCCC3)C2=O)cc1Cl
inactive: [1] 14.6% | [2] -2% | [3] -6.05% | [4] 5.95% | [5] 5% | [6] 21.6%

COC(=O)C(/C(=N\NC(N)=S)C(=O)Nc1ccccc1[N+](=O)[O-])c1cnc2ccccc2n1 (configuration not stated)
inactive: [1] 5% | [2] -14.7% | [3] -8.55% | [4] 2.1% | [5] -19.1% | [6] -18.7%

CCOC(=O)CCC(NC(=O)c1ccc([N+](=O)[O-])cc1)C(=O)OCC (configuration not stated)
inactive: [1] 29.6% | [2] -32.3% | [3] -7.3% | [4] -86.5% | [5] 7.7% | [6] 26.1%

CSC(=NCc1ccccc1)Nc1c(C)cccc1C
inactive: [1] 13.4% | [2] 4.45% | [3] 6.75% | [4] 8.1% | [5] 28.1% | [6] 17.1%

Cc1ccc(C2(C)CC[C@@H]3C[C@@]32C)c(O)c1 (some centres not stated)
active: [1] 91.2% | [2] 93.8% | [3] 93.5% | [4] 92.2% | [5] 92.7% | [6] 91.8%

COc1ccccc1/C=N\NC(C)=O
inactive: [1] -9.9% | [2] 6.05% | [3] 5.35% | [4] 2.25% | [5] 6.05% | [6] -14.7%

N#Cc1nc(-c2ccccc2C(=O)O)oc1N
inactive: [1] -0.5% | [2] 9.8% | [3] -16.1% | [4] 5.7% | [5] -7.15% | [6] -62%

CC(C)(C)[Si](C)(C)OCC1OC(n2cnc3c(N)ncnc32)C(O)C1O (configuration not stated)
inactive: [1] -12.4% | [2] -15.2% | [3] 4.85% | [4] -0.2% | [5] 3.5% | [6] -2.35%

CC(=O)N(C(C)=O)C1=C(c2ccccc2)C(=O)c2ccccc21
inactive: [1] 13.2% | [2] 22.2% | [3] 14% | [4] -0.75% | [5] -2.95% | [6] 40.1%

CCc1ccc2c(c1)C(C)(CC)CCC2C (configuration not stated)
inactive: [1] -2.45% | [2] -6.5% | [3] -16.4% | [4] -43% | [5] -8.95% | [6] 8.7%

CC(=O)OCC1OC(n2c(-c3ccc(Cl)cc3)cc(-c3ccccc3)c(C#N)c2=S)C(OC(C)=O)C(OC(C)=O)C1OC(C)=O (configuration not stated)
inactive: [1] 20.6% | [2] -9.25% | [3] 6.5% | [4] 2.8% | [5] 17.8% | [6] 14.2%

CCCCOC1NC(=O)NC(=O)C1(F)C(=O)OCC (configuration not stated)
inactive: [1] 4% | [2] -9.75% | [3] 5.45% | [4] 9.4% | [5] -9.55% | [6] -0.85%

CCOc1ccc2nc(NC(=O)/C(CC(=O)CC(C3=C(O)c4ccccc4CC3=O)c3ccccc3)=N\O)sc2c1 (configuration not stated)
inactive: [1] -0.85% | [2] -7% | [3] -12.6% | [4] -18.6% | [5] -0.25% | [6] -20.1%

COC(=O)C(C(=O)C(=O)Nc1c(Cl)cc([N+](=O)[O-])cc1Cl)c1nc2cc(C)c(C)cc2[nH]c1=O (configuration not stated)
inactive: [1] 16.6% | [2] 3.1% | [3] 20.8% | [4] 14.3% | [5] -4.85% | [6] -9.75%

Fc1ccc2nncc(/C=C/c3ccccc3F)c2c1
inactive: [1] 11.3% | [2] 7.6% | [3] 8.4% | [4] -4.85% | [5] 11% | [6] -3.5%

CCCCCCCCCCCNc1ncnc2[nH]ncc12
inactive: [1] -8.6% | [2] -16.5% | [3] 5.3% | [4] -0.7% | [5] -2.05% | [6] 9.8%

Fc1ccc(F)c(C2SCc3nc4ccccc4n32)c1 (configuration not stated)
inactive: [1] 19.4% | [2] 19.1% | [3] 33.1% | [4] 25.1% | [5] 16.6% | [6] 24.6%

CCN(CC)CCOC(c1ccccc1)c1ccccc1
inactive: [1] 3.8% | [2] -9.75% | [3] -1.2% | [4] -10.8% | [5] -0.05% | [6] -11.8%

CO/C(N)=C(\C#N)N=Cc1ccco1
inactive: [1] -21.4% | [2] -22.4% | [3] -4.65% | [4] 11.8% | [5] -4.55% | [6] 9.3%

CC(=O)Nc1ccc(F)c([N+](=O)[O-])c1
inactive: [1] -6.45% | [2] -19.6% | [3] 3.35% | [4] -13.7% | [5] -14.9% | [6] 5.7%

CCCCOCCOC(=O)c1ccccc1C(=O)OCCOCCCC
inactive: [1] -5.75% | [2] -42.4% | [3] -49.4% | [4] -49% | [5] -23.1% | [6] -25%

O=C1Nc2ccccc2/C1=N/N=P(c1ccccc1)(c1ccccc1)c1ccccc1
inactive: [1] -10.2% | [2] 0.35% | [3] 10.1% | [4] 2.4% | [5] -5.8% | [6] -5.15%

COc1ccc(CCNC(=O)CC2CCN(Cc3ccccc3)CC2)cc1OC
inactive: [1] 3.65% | [2] 1.15% | [3] 5.2% | [4] -3.75% | [5] -3.45% | [6] -1.5%

Cc1ccc([N+](=O)[O-])cc1Br
inactive: [1] 0.3% | [2] -16.1% | [3] -0.5% | [4] -11.8% | [5] 5.5% | [6] 4%

O=[N+]([O-])c1ccc2c(c1)Cc1cc([N+](=O)[O-])ccc1-2
inactive: [1] -12.3% | [2] -64.5% | [3] -25.4% | [4] -181% | [5] -54.1% | [6] 51.2%

COC1OC(CO)C(O)C(OC(C)=O)C1NC(=O)N(CCCl)N=O (configuration not stated)
inactive: [1] -4.9% | [2] -13.4% | [3] -6.2% | [4] 7.4% | [5] -7.65% | [6] -8.75%

CCC(Cl)(c1ccccc1)C(O)C(=O)OC(C)C (configuration not stated)
inactive: [1] 8% | [2] 2.65% | [3] 10.8% | [4] -2.35% | [5] -6.3% | [6] 11.8%

COC(=O)c1oc([N+](=O)[O-])c(-c2ccccc2)c1-c1ccccc1
inactive: [1] 6.95% | [2] 12.5% | [3] 29.3% | [4] -11.5% | [5] 6.85% | [6] 24.1%

O=C1c2cccc3cccc(c23)C(=O)N1Cc1ccco1
inactive: [1] 41.4% | [2] 36.2% | [3] 45% | [4] 44.5% | [5] 40.2% | [6] 24.7%

CCCc1nc(N)nc(C(=O)Nc2cccc(C(F)(F)F)c2)c1CC
inactive: [1] -15.2% | [2] -19.4% | [3] 5.1% | [4] 4.05% | [5] 2.15% | [6] -8.25%

Cc1cccc(Cl)c1NC(=O)N(C)c1ccccc1
inactive: [1] 8.95% | [2] -11.9% | [3] 14.2% | [4] 23.4% | [5] 23.9% | [6] 11.7%

O=C1Nc2c(cccc2-c2ccccc2)C(=O)C1(O)c1ccccc1 (configuration not stated)
inactive: [1] -0.35% | [2] -1.2% | [3] -0.6% | [4] -9.8% | [5] -2.6% | [6] -3.95%

CC(=O)NCc1cc([N+](=O)[O-])ccc1O
inactive: [1] 11.6% | [2] 2.55% | [3] -0.8% | [4] -6.2% | [5] -3.55% | [6] 5.05%

Nc1cc(=O)n(Cc2ccco2)c(=S)[nH]1
inactive: [1] 19.8% | [2] -16.6% | [3] 9.35% | [4] 2.75% | [5] -7.95% | [6] -8%

O=S(=O)(OCC1CC2CCC1CC2)c1ccc(Br)cc1 (configuration not stated)
inactive: [1] -17.1% | [2] 1.9% | [3] 9.35% | [4] 0.8% | [5] 10.2% | [6] -22.9%

COc1ccc(COC=O)cc1
inactive: [1] 21.8% | [2] -5.1% | [3] -0.8% | [4] 1.55% | [5] 11.3% | [6] 24.4%

Cc1cccc(C(C)(C)C)c1NC(=O)C(=O)Cc1nc2ccccc2s1
inactive: [1] -12.1% | [2] 7.05% | [3] 5.6% | [4] -41.7% | [5] 5.4% | [6] 18.2%
